A549 tox: kills or reduces viability of A549 cells in Nrf2 counter-screen. A549 ARE-Fluc cells, CellTiter-Fluor viability, 18-24 h. Potency, µM (top dose mostly 46 µM), for inactives: at the highest dose activity change, negative = cytotoxicity, actives largely listed as inhibitors. 390,000 compounds, 0.16% hits. AID 504648; further: potency means the concentration at half of the fitted maximal effect; on the % scale 0 is the no-effect control and ±100 the full control effect
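A549 ARE_Fluc cells in 5% FBS OPTI-MEM were exposed to compounds in concentration-response for 18-24 h at 37 deg C. Viability was read by CellTiter-Fluor fluorescence (Ex 405/Em 525) after 30 min, before the luciferase read.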
IL2 activator: IL-2 activation; activation, % (series mostly up to about 46 µM); IL-2 activation reporter assay, cell-based qHTS; stimulated with anti-CD3/CD4/CD28 beads; in transgenic mouse T cells; AID 652025; 360,000 compounds, 0.065% hits; in the data active means activation above about 50%; inconclusive means mostly about 30% to 49%; further: 0% is about no effect
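Readout is EGFP and DsRed signal by fluorescent plate cytometry after 18 h at 37 degrees C. Transgenic mouse T cells (750/well) received compound for 60 min before bead stimulation (anti-CD3, anti-CD4, anti-CD28); memory T cells served as non-tolerant control.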
Nrf2 ARE act: Nrf2 pathway activation | AID 624171 | AREc32 ARE-luciferase reporter (MCF7-derived line), luminescence, 24 h | 410,000 compounds, 0.31% hits | Potency, µM (series often up to 46.1 µM), for inactives: at the top dose activation, most hits filed as activators; further: potency means the concentration at half of the fitted maximal effect; % of control where 0% means no effect; nearly all actives have a fitted effect of over 65% in size
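Cells of the AREc32 ARE-luciferase line are plated in OPTI-MEM containing 5% FBS and left overnight at 37 deg C. Compounds are pinned in, incubation continues 24 hr, and firefly luciferase signal is then measured.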
Nrf2 inh: blocks Nrf2 signaling. A549 ARE-Fluc reporter, luciferase luminescence, 18-24 h. AID 504444. Potency, µM (series often up to 46 µM), for inactives: top-dose activity change, negative = inhibition, most hits filed as inhibitors. 360,000 compounds, 2.1% hits; further: potency means the concentration at half of the fitted maximal effect; on the % scale 0 is the no-effect control and ±100 the full control effect; nearly all actives have a fitted effect of over 60% in size
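Quantitative HTS in A549 cells stably bearing an antioxidant response element-firefly luciferase construct. Inhibition of Nrf2-driven transcription was scored by luminescence after 18-24 h of compound exposure at 37 °C.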
Numbers without * were called inactive; ? = inconclusive; . = no result shown; [ ] = dose if it differs, or a comment. Compounds with a hit are over-represented: about 2.3% of the library has one in this group of screens. Unless noted, the call rests on the fitted dose curve; in most records, active means well fitted curve in the direction sought with a large enough effect; inconclusive means small, poorly fitted or top-dose-only effect, or another doubt; inactive means no such curve, though single readings can be large; an effect the other way counts as inactive or inconclusive.

SMILES	A549 tox	IL2 activator	Nrf2 ARE act	Nrf2 inh
Cc1cccc(NC(=O)CN2C(=O)C(c3ccc(F)cc3)=NC23CCCCCC3)c1C	-17%	.	2%	23µM*
COc1ccccc1C1NC(c2ccc3c(c2)OCO3)=CC(c2ccccc2O)N1 (stereo not given)	-4%	.	.	33%
C[n+]1cc(C(O)(c2ccccc2)c2ccccc2)n2ccccc21	2%	.	.	?
Cc1c(/C=C(\C#N)C(=O)Nc2cccc(Cl)c2)c2ccccc2n1Cc1ccccc1Cl	0%	.	0%	?
CCOc1ccccc1CNc1ncnc2ccc(-c3c(C)noc3C)cc12	0%	-1	26%	16µM*
CC1Cc2cc(S(=O)(=O)NCc3ccccc3Cl)ccc2N1C(=O)C1CCC1 (stereo not given)	-14%	.	0%	26µM*
N#Cc1ccccc1Oc1ccc(S(=O)(=O)N2CCCCC2)cn1	-2%	-2	-1%	24%
Cn1c(=O)c2c(nc(NCc3ccc4c(c3)OCO4)n2Cc2ccccc2)n(C)c1=O	?	0	3%	.
CN(C)c1nc(NCc2ccccc2)nc(SCC(=O)Nc2ccccc2)n1	-11%	-1	0%	23µM*
O=C(CNC(=O)C1CCCC1)OC(C(=O)Nc1cc(C(F)(F)F)ccc1Cl)c1ccccc1 (stereo not given)	9%	.	.	-12%
O=C(Nc1ccc(S(=O)(=O)N2CCCCC2)cc1)c1ccc(F)cc1	-8%	0	-1%	29µM*
Cc1ccccc1NC(=O)CN1C(=O)S/C(=C\c2ccc(-c3cc(C(=O)O)ccc3C)o2)C1=O	0%	77*	0%	17%
O=C(Nc1ccc(-c2csc(Nc3ccc(Cl)cc3)n2)cc1)c1cccc(C(F)(F)F)c1	-8%	-1	11%	-28%
O=C(CSc1ccc(-c2ccccn2)nn1)Nc1ccc(F)c(F)c1	-8%	0	4%	3.3µM*
Cc1cccc(NC(=O)C2CCN(c3nnc(-n4c(C)ccc4C)s3)CC2)c1C	2%	.	?	13%
CCCSc1ncc(Cl)c(C(=O)Nc2sc(C(C)=O)c(C)c2C(=O)OCC)n1	-11%	.	0%	-22%
CCN(CC(=O)Nc1c(C(=O)OC)[nH]c2ccc(Cl)cc12)c1ccc2c(c1)OCO2	-20%	-1	6%	?
COc1ccc(CCN(C)C(=O)c2cc(S(=O)(=O)N3CCCCC3)ccc2Cl)cc1OC	-11%	1	1%	16µM*
Cc1cccc(NC(=O)Cn2c(SCC(=O)NCc3ccccc3)nc3ccccc32)c1C	15%	.	-1%	.
Cc1ccc(S(=O)(=O)N(C)S(=O)(=O)c2ccc(C)cc2)cc1	4%	0	4%	23µM*
CCN(CC)CCNC(=O)c1ccc(Cn2c(SCc3ccccc3)nc3cccnc32)cc1	-13%	.	4%	?
O=C(N1CCc2cc([S+](=O)([O-])N3CCN([S+](=O)([O-])c4c(F)cccc4F)CC3)ccc2C1)C(F)(F)F	2%	.	.	11%
CC1(C)CC(=O)C2=C(C1)NC(Nc1nc3ccccc3o1)=NC2c1cccnc1 (stereo not given)	12%	.	.	11%
Cc1cccc(NC(=O)c2ccc(Cn3nc(N4CCN(c5ccccc5)CC4)ccc3=O)o2)c1C	?	.	0%	21µM*
COc1cc(/C=C2\SC(=S)N(NC(=O)c3ccncc3)C2=O)ccc1O	21µM*	-5	0%	?
SMILES	A549 tox	IL2 activator	Nrf2 ARE act	Nrf2 inh
Cc1c(C(=O)OC2CCC(C)CC2)[nH]c2c1C(=O)CC(c1ccc(F)cc1)C2 (stereo not given)	1%	.	-1%	15%
CC(C)(C)c1ccc(C(=O)NCC2CCCN2S(=O)(=O)c2ccccc2)cc1 (stereo not given)	-7%	-1	13%	21µM*
C/C(=N\NC(=O)c1nnn(-c2nonc2N)c1CN1CCc2ccccc21)c1ccccc1O	-14%	-1	-1%	12µM*
COc1ccc(C2Nc3ccccc3C(=O)N2Cc2ccccc2)cc1COc1ccc(C)cc1 (stereo not given)	2%	.	.	-8%
Cc1cc(C(=O)CSc2nc(N)cc(=O)[nH]2)c(C)n1CCc1ccc(F)cc1	-11%	0	9%	?
COc1ccc(CCNC(=O)Cc2c(C)c3c(cc(C)c4c(C)c(C)oc43)oc2=O)cc1	5%	.	0%	2%
COc1ccc(C(=O)/C(=C\c2ccco2)N2C=CC=CC2=C(C#N)C#N)cc1	18µM*	0	?	?
O=C(COc1cccc(NC(=O)c2cccc([N+](=O)[O-])c2)c1)c1ccc(F)cc1	-10%	-1	0%	?
CNc1cnn(-c2ccccc2)c(=O)c1Cl	-1%	0	2%	24%
O=[S+]([O-])(NC[C@H]1CCC[C@H](CN[S+](=O)([O-])c2c(F)cccc2F)C1)c1ccc2c(c1)OCCO2	-12%	.	.	-15%
CCN(c1ccccc1)S(=O)(=O)c1ccc(NC(=O)c2nc(S(C)(=O)=O)ncc2Cl)cc1	?	-2	-3%	21µM*
CC(=O)Nc1ccc(NC(=S)NC(=O)/C=C/c2ccc(Cl)cc2)cc1	0%	-3	0%	?
CC1=C(Nc2ccc(C(=O)O)cc2)C(=O)c2ccccc2C1=O	?	1	2%	23µM*
O=C1CN(c2nc(-c3cccnc3)nc3sc4c(c23)CCCC4)CCN1	-1%	0	3%	12µM*
Cc1ccc(S(=O)(=O)n2nc(OC(=O)c3ccccc3F)cc2N)cc1	-4%	-2	0%	0%
C[n+]1c(-c2ccccc2)cc2c(=Cc3ccccc3)c3ccccc3n21	?	-2	7%	21µM*
Cc1onc(-c2ccccc2)c1C(=O)Nc1ccncc1	3%	-1	0%	8%
CCN(CC)c1ccc2cc(-c3nc4ccccc4[nH]3)c(=O)oc2c1	?	14	0%	-11%
Nc1c(C(=O)Nc2ccccc2F)sc2nc(Cc3ccccc3)cc(C(F)(F)F)c12	?	51*	0%	?
Cc1cn2c(=O)cc(COc3ccc(NC(=O)COc4ccccc4)cc3)nc2s1	0%	.	1%	29%
O=C(Nc1ccc2nc(SCC(=O)N3CCCc4ccccc43)sc2c1)c1ccccc1	-15%	.	1%	12µM*
COc1cc(C(=O)NCC(c2ccc(N(C)C)cc2)N2CCc3ccccc32)cc(OC)c1OC (stereo not given)	-8%	.	?	.
Cc1ccc(C(=O)Oc2coc(CSc3nnc(NC(=O)C4CC4)s3)cc2=O)cc1	-4%	0	-2%	21µM*
COc1ccc(CCC(=O)Nc2ccc(OC)c(S(=O)(=O)N3CCCCC3)c2)cc1	?	1	-1%	16µM*
Cc1cc(C)nc(NC(=O)/C=C/c2ccccc2Cl)n1	-6%	-3	8.9µM*	.
SMILES	A549 tox	IL2 activator	Nrf2 ARE act	Nrf2 inh
Cn1c(=O)n(C)c2cc(NC(=O)COc3ccc(F)cc3F)ccc21	-2%	-3	0%[9.22 µM]	?
COc1ccccc1C=NNc1ccc([N+](=O)[O-])cn1	-1%	73*	4%	14%
CCCCNc1ncnc2oc(-c3ccco3)c(-c3ccco3)c12	-14%	.	.	21µM*
O=S(=O)(NCc1cn2ccsc2n1)c1cccs1	-1%	2	4%	?
Nc1nc(OCC2CCCCC2)c2[nH]cnc2n1	?	0	1%	18µM*
C=Cc1nc(Nc2cc(F)cc(F)c2)nc(NC2CCCC2)n1	-3%	.	.	10%
CCCn1c(/C=C/c2cc[n+](C)cc2)nc2ccccc21	?	1	2%[9.22 µM]	12%

Compound activity: PubChem, National Center for Advancing Translational Sciences (NCATS)
